Measured values as given in PubChem BioAssay (NCI).
This is part of a sample that, as a whole, favours compounds with a hit. Of some 83,000 tested, about 20% had one in any assay.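 Treatment: one concentration, 48 hours, 96-well format. Scoring: percent growth, with anything below 10 considered active.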 Unmarked numbers belong to inactive results. The source made the active and inactive calls.

How the values were obtained:
Assay in all cases: NCI-60 one-dose screen, 48 h (100 = growth as untreated, 0 = no growth, -100 = all killed)
NCI-H23 lung = conditions: 10 µM unless noted
NCI-H226 lung = conditions: 10 µM unless noted
NCI-H322M lung = conditions: 10 µM unless noted
HOP-62 NSCLC = conditions: 10 µM unless noted
NCI-H460 lung = conditions: 10 µM unless noted
HOP-92 NSCLC = conditions: 10 µM unless noted
A549/ATCC NSCLC = conditions: 10 µM unless noted
786-0 renal = conditions: 10 µM unless noted
COLO 205 colon = conditions: 10 µM unless noted
NCI-H522 lung = conditions: 10 µM

Structure (SMILES): Clc1ccc(C2=NN(c3ccc(Cl)cc3)C(c3cccc(Nc4ccnc5cc(Cl)ccc45)c3)C2)cc1 (stereo unspecified)
- growth (NCI-H23 lung): 85.2%
- growth (NCI-H226 lung): 88%
- growth (NCI-H322M lung): 87.7%
- growth (HOP-62 NSCLC): 69.4%
- growth (NCI-H460 lung): 93.1%
- growth (HOP-92 NSCLC): 88%
- growth (A549/ATCC NSCLC): 70.9%
- growth (786-0 renal): 85.3%

Structure (SMILES): COc1cc(C(=O)/C=C/c2cccc(Nc3ccnc4cc(Cl)ccc34)c2)cc(OC)c1OC
- growth (NCI-H23 lung): 11.1%
- growth (NCI-H226 lung): -18.7% (active)
- growth (NCI-H322M lung): 8.86% (active)
- growth (HOP-62 NSCLC): -76.8% (active)
- growth (NCI-H460 lung): 4% (active)
- growth (HOP-92 NSCLC): 16.3%
- growth (A549/ATCC NSCLC): -38.7% (active)
- growth (786-0 renal): -74.1% (active)
- growth (COLO 205 colon): -36.1% (active)

Structure (SMILES): [N-]=[N+]=NCc1ncc(-c2ccc(C(F)(F)F)cc2)c(NC2CCCCCC2)n1
- growth (NCI-H23 lung): 66.1% [50 µM]
- growth (NCI-H226 lung): 80.9% [50 µM]
- growth (NCI-H322M lung): 89.5% [50 µM]
- growth (HOP-62 NSCLC): 87% [50 µM]
- growth (NCI-H460 lung): 58.4% [50 µM]
- growth (HOP-92 NSCLC): 64.5% [50 µM]
- growth (A549/ATCC NSCLC): 59.4% [50 µM]
- growth (786-0 renal): 68.7% [50 µM]

Structure (SMILES): CC[C@@H](c1ccc(O)c(O)c1)[C@@H](CC)c1ccc(O)c(O)c1
- growth (NCI-H23 lung): 96.6%
- growth (NCI-H226 lung): 105%
- growth (NCI-H322M lung): 97%
- growth (HOP-62 NSCLC): 106%
- growth (NCI-H460 lung): 111%
- growth (HOP-92 NSCLC): 69.6%
- growth (A549/ATCC NSCLC): 107%
- growth (786-0 renal): 100%
- growth (COLO 205 colon): 9.38% (active)

Structure (SMILES): COc1ccc(-c2cc(-c3cccnc3)nc3sc(C(=O)Nc4ccccc4)c(N)c23)cc1OC
- growth (NCI-H23 lung): 87.8%
- growth (NCI-H226 lung): 77.2%
- growth (NCI-H322M lung): 79.3%
- growth (HOP-62 NSCLC): 84.3%
- growth (NCI-H460 lung): 44.3%
- growth (HOP-92 NSCLC): 24.9%
- growth (A549/ATCC NSCLC): 74.2%
- growth (786-0 renal): 63.9%
- growth (COLO 205 colon): 72.6%

Structure (SMILES): COc1ccc2c(c1)sc1nc(-c3ccc(N(C)C)cc3)cn12
- growth (NCI-H23 lung): 99.2%
- growth (NCI-H226 lung): 139%
- growth (NCI-H322M lung): 98.2%
- growth (HOP-62 NSCLC): 105%
- growth (NCI-H460 lung): 85%
- growth (HOP-92 NSCLC): 34.3%
- growth (A549/ATCC NSCLC): 96.6%
- growth (786-0 renal): 89.7%

Structure (SMILES): Cc1ccc(S(=O)(=O)NCCN2c3nc4ccccc4cc3Sc3cc4ccccc4nc32)cc1
- growth (NCI-H23 lung): 56.9%
- growth (NCI-H226 lung): 65.6%
- growth (NCI-H322M lung): 91.7%
- growth (HOP-62 NSCLC): 55.8%
- growth (NCI-H460 lung): 70.8%
- growth (HOP-92 NSCLC): 15.7%
- growth (NCI-H522 lung): 52.8%
- growth (786-0 renal): 61.9%
- growth (COLO 205 colon): 113%

Structure (SMILES): O=C1c2cc3c(cc2-c2c1c1ccc(Cl)cc1c(=O)n2CCCNCCO)OCO3
- growth (NCI-H23 lung): -73% (active)
- growth (NCI-H226 lung): -70.9% (active)
- growth (NCI-H322M lung): -84.5% (active)
- growth (HOP-62 NSCLC): -81.4% (active)
- growth (NCI-H460 lung): -75.4% (active)
- growth (HOP-92 NSCLC): -79.4% (active)
- growth (A549/ATCC NSCLC): -82.2% (active)
- growth (786-0 renal): -81.6% (active)

Structure (SMILES): COc1cc(/C=N/NC(=O)c2ccc(C(F)(F)F)nc2Nc2cc(Cl)ccc2C)cc(OC)c1OC
- growth (NCI-H23 lung): 104%
- growth (NCI-H226 lung): 96.6%
- growth (NCI-H322M lung): 105%
- growth (HOP-62 NSCLC): 99.7%
- growth (NCI-H460 lung): 108%
- growth (HOP-92 NSCLC): -30% (active)
- growth (A549/ATCC NSCLC): 103%
- growth (786-0 renal): 97.7%
- growth (COLO 205 colon): 109%

Structure (SMILES): COc1ccc(CNC(=O)c2c(C)n([O-])c3cc(F)c(F)cc3[n+]2=O)cc1
- growth (NCI-H23 lung): 41.9%
- growth (NCI-H226 lung): 99.6%
- growth (NCI-H322M lung): 97.1%
- growth (HOP-62 NSCLC): 107%
- growth (NCI-H460 lung): 97.2%
- growth (HOP-92 NSCLC): 89.1%
- growth (NCI-H522 lung): 77.9%
- growth (786-0 renal): 92.9%
- growth (COLO 205 colon): 131%

Structure (SMILES): COc1cc(/C=C/c2cc(/C=C/c3ccc(O)c(OC)c3)n(C(=O)c3ccc(Cl)cc3)n2)ccc1O
- growth (NCI-H23 lung): 21.8%
- growth (NCI-H226 lung): 48.4%
- growth (NCI-H322M lung): 28.5%
- growth (HOP-62 NSCLC): 20.3%
- growth (NCI-H460 lung): 4.86% (active)
- growth (HOP-92 NSCLC): -2.95% (active)
- growth (A549/ATCC NSCLC): 12.4%
- growth (786-0 renal): 19.5%

Structure (SMILES): C1=C(Cc2ccccc2)n2cnc3ncnc(c32)S1
- growth (NCI-H23 lung): 61.3%
- growth (NCI-H226 lung): 53.7%
- growth (NCI-H322M lung): 73%
- growth (HOP-62 NSCLC): 39.9%
- growth (NCI-H460 lung): 83.8%
- growth (HOP-92 NSCLC): 56.6%
- growth (A549/ATCC NSCLC): 87.3%
- growth (786-0 renal): 29.3%

Structure (SMILES): COc1ccc(OC)c(CCn2cncc2-c2c[nH]c3cc(Br)ccc23)c1
- growth (NCI-H23 lung): 30.1%
- growth (NCI-H226 lung): 41.5%
- growth (NCI-H322M lung): 87.1%
- growth (HOP-62 NSCLC): 38%
- growth (NCI-H460 lung): 36.7%
- growth (HOP-92 NSCLC): 20.6%
- growth (A549/ATCC NSCLC): 31.2%
- growth (786-0 renal): 59.5%

Structure (SMILES): O=C(/C=C(\Nc1ccccc1)c1ccccc1)c1cn(-c2ccc([N+](=O)[O-])cc2)nn1
- growth (NCI-H23 lung): 91.4%
- growth (NCI-H226 lung): 95.3%
- growth (NCI-H322M lung): 82.8%
- growth (HOP-62 NSCLC): 101%
- growth (NCI-H460 lung): 91%
- growth (HOP-92 NSCLC): 95%
- growth (NCI-H522 lung): 86.1%
- growth (786-0 renal): 92.1%
- growth (COLO 205 colon): 97.2%

Structure (SMILES): Clc1ccc2c(c1)C(Br)c1cc(Cl)cc(Cl)c1-2 (stereo unspecified)
- growth (NCI-H23 lung): 14.8%
- growth (NCI-H226 lung): 14.4%
- growth (NCI-H322M lung): 81.4%
- growth (HOP-62 NSCLC): 88.1%
- growth (NCI-H460 lung): 99.9%
- growth (HOP-92 NSCLC): 53.5%
- growth (A549/ATCC NSCLC): 98.4%
- growth (786-0 renal): 84.9%

Structure (SMILES): Nc1nc(Nc2ccccc2SSc2ccccc2Nc2nc(N)nc(-c3cccc(Cl)c3)n2)nc(-c2cccc(Cl)c2)n1
- growth (NCI-H23 lung): 78.6%
- growth (NCI-H226 lung): 82.7%
- growth (NCI-H322M lung): 91.8%
- growth (HOP-62 NSCLC): 7.83% (active)
- growth (NCI-H460 lung): 89.9%
- growth (HOP-92 NSCLC): 105%
- growth (A549/ATCC NSCLC): -24.8% (active)
- growth (786-0 renal): 99.1%
- growth (COLO 205 colon): 119%

Structure (SMILES): CCCCCN(CCCCC)CCCNc1c2c(nc3ccc(Cl)cc13)CCCC2
- growth (NCI-H23 lung): 30.7%
- growth (NCI-H226 lung): 50.8%
- growth (NCI-H322M lung): 73.8%
- growth (HOP-62 NSCLC): 44.3%
- growth (NCI-H460 lung): 34%
- growth (HOP-92 NSCLC): -6.23% (active)
- growth (A549/ATCC NSCLC): 31.8%

Structure (SMILES): CCCCCCC(CC#N)(CCC)CCCC (stereo unspecified)
- growth (NCI-H23 lung): 110%
- growth (NCI-H226 lung): 96.7%
- growth (NCI-H322M lung): 113%
- growth (HOP-62 NSCLC): 111%
- growth (NCI-H460 lung): 98.9%
- growth (HOP-92 NSCLC): 73.9%
- growth (A549/ATCC NSCLC): 103%
- growth (786-0 renal): 108%
